“And” between values parts separate entries of the source, which are not always exact repeats. Equal entries are not always repeated. Hit rate of the full screen: of about 38,000 compounds, about 1,200 (3.2%) showed an effect of 50% or more. The median lay at about -58%. For the sample, strong results were picked, then their nearest neighbours and some compounds at random.
System: Plasmodium falciparum
Experiment: Calibr Malaria Delayed Death Assay SOP
Assay type: functional, organism-based
Parameters: scale not given: in the data most compounds retested in dose-response had high values
Conditions: concentration 4.99e-06 (unit not given; other assays of the set use mol/L)

SMILES	Percent Effect	Percent Effect (4.99 µM)
Cc1ccc(CN2CCC3(CC2)CCN(Cc2ccco2)CC3)cc1.O=C(O)C(F)(F)F.O=C(O)C(F)(F)F	91.42%	–
CN1C(Cn2cccn2)C[C@@H]2CN(Cc3nccs3)CC[C@@H]21 (some centres undefined)	-108.4%	–
Cc1nc(-c2ccco2)ccc1C(=O)NCCC(=O)N1CCCCC1	-60.18%	–
CC1CCCN(c2ncc(C(=O)NCc3ccc(F)c(Cl)c3)c(N)n2)C1 (centres undefined)	-82.32%	–
O=C1N(Cc2cccc(F)c2F)CCCC1(O)CN1CCCOCC1 (centres undefined)	40.89%	–
Cn1cc(NC(=O)CNC(=O)N2CCN(c3ccc(Cl)cc3)CC2)cn1	2.407%	–
O=C(c1scc2c1OCCO2)N1CCOC(Cc2cccc(F)c2)C1 (centres undefined)	-44.17%	–
CCNS(=O)(=O)c1cnccc1N1CCN(CCO)CC1	-122.2%	–
CC(Cn1cccn1)NCCCc1nc(-c2cccs2)no1 (centres undefined)	66.81%	–
CS(=O)(=O)NC[C@H]1Cn2c(-c3ccc(F)cc3)cnc2CO1	-35.88%	–
O=C(CO)N1C[C@H]2CN(Cc3cccc(F)c3)C(=O)[C@H]2C1	-121.2%	–
Cc1nccn1-c1ccc(C(C)NCCC(C)C)cc1 (centres undefined)	48.4%	–
CCC(NC(=O)C1CCN(C(C)C)CC1)c1cn2cccnc2n1 (centres undefined)	-73.6%	–
CCN1CCCC(O)(CN(C)Cc2ccccc2F)C1 (centres undefined)	56.49%	–
COc1ccc(C(C)=O)cc1CN1CCn2cccc2C1C (centres undefined)	-51.16%	–
CN1CCN(Cc2ccccc2CNC(=O)c2ccc(Cl)cc2F)CC1	76.33%	–
O=C(c1ccc(=O)[nH]c1)N1C[C@@H]2CC[C@H](C1)N(Cc1ccccc1)C2	-23.45%	–
Cc1cc(C)c(Cn2cncn2)cc1CN1CC[C@H]2CC[C@@H](C1)N2	12.41%	–
CC(CNC(=O)NCc1ccoc1)N1CCc2sccc2C1 (centres undefined)	-8.458%	–
Cn1cccc1C(=O)N1C[C@@H](OCc2ccncc2)[C@@H]2OCCC[C@@H]21.O=C(O)C(F)(F)F	-99.03%	–
CN(Cc1ncc(-c2ccccc2)o1)CC1CCCN1c1cccnn1 (centres undefined)	-41.68%	–
Cc1cccc(CN2CC[C@@H]3[C@@H](CO[C@H]3CNc3ncccn3)C2)n1.O=C(O)C(F)(F)F.O=C(O)C(F)(F)F.O=C(O)C(F)(F)F	-54.04%	–
CC(C)N1CCO[C@@H]2CN(S(=O)(=O)c3cccs3)CC[C@@H]2C1.O=C(O)C(F)(F)F	50.24%	–
Fc1cccc(N2CCCC3(CN(Cc4ccccn4)CCO3)C2)c1.O=C(O)C(F)(F)F.O=C(O)C(F)(F)F.O=C(O)C(F)(F)F (centres undefined)	-90.59%	–

SMILES	Percent Effect	Percent Effect (4.99 µM)
Cc1cc(C[S+]([O-])CC(=O)NCc2ccccc2)no1 (centres undefined)	-44.89%	–
c1cnc(N2CCCC(c3cncc(-n4ccnc4)n3)C2)nc1 (centres undefined)	-26.3%	–
CN1C(Cn2cccn2)C[C@@H]2CN(Cc3cnn(C)c3)CC[C@@H]21 (some centres undefined)	-48.63%	–
O=C(O)C(F)(F)F.c1cncc(N2CCCC3(CCN(CC4CCCO4)CC3)C2)c1 (centres undefined)	46.34%	–
Cc1nc(-c2cccc(N3CCC(N4CCCC(C#N)C4)CC3)c2)cs1 (centres undefined)	-24.98%	–
COCCN(C/C=C/c1ccccc1)Cc1ccccn1	20.8%	–
CS(=O)(=O)N1CCC2(CC1)CC(NCc1ccccn1)c1ccccc12 (centres undefined)	1.106%	–
CCN(Cc1ccco1)C(=O)C1=NN(c2ccccc2)C(=O)CN1	59.42%	–
O=C(c1ccc(S(=O)(=O)NCc2ccon2)cc1)N1CCOCC1	-26.34%	–
O=S(=O)(Cc1c(F)cccc1Cl)NCCCN1CCCCCC1	47.99%	–
CCOc1ccc(Cl)cc1C(C(=O)O)N1CCCC1 (centres undefined)	-0.3366%	–
Cc1ccc(CN(C)C(=O)CCNS(=O)(=O)c2cccnc2)cc1	36.55%	–
COCCn1ccc(=O)c(OCC(=O)Nc2cccc(OC)c2)c1C	-50.47%	–
O=C(NCCN1CCCCC1)c1nc(-c2cccc3[nH]ccc23)no1	15.88%	–
CN(Cc1ccco1)[C@@H]1CN(Cc2ccccn2)C[C@@H]2CCCO[C@@H]21.O=C(O)C(F)(F)F.O=C(O)C(F)(F)F.O=C(O)C(F)(F)F	29.58%	–
COCCC1CCCCN1C(=O)c1coc(COc2ccccc2F)n1 (centres undefined)	–	-24.51% and -14.95%
O=S(=O)(NCCN1CC=CC1)c1cncc(Cl)c1	-138.1%	–
FC1(F)CCN(Cc2ccccn2)CC12CCN(c1cnccn1)C2.O=C(O)C(F)(F)F.O=C(O)C(F)(F)F.O=C(O)C(F)(F)F (centres undefined)	16.91%	–
N#Cc1ccc(NCc2cccc(OCC3CCCO3)c2)nc1 (centres undefined)	-77.93%	–
CSCc1cc(F)ccc1CNCc1ncc[nH]1	-2.338%	–
CCN1CCN(CCNC(=O)c2sc(C(C)C)nc2C)CC1	-17.43%	–
Nc1ncc(C(=O)N2CCN(c3nccs3)CC2)cc1Cl	-61.47%	–
Cc1occc1C(=O)N1C[C@@H]2OCCN(CCN3CCCC3)[C@@H]2C1.O=C(O)C(F)(F)F.O=C(O)C(F)(F)F	-96.04%	–
CCC(=O)N(CCN(C)C)Cc1ccc(F)c(F)c1	39.58%	–

SMILES	Percent Effect	Percent Effect (4.99 µM)
CN(C)C(C)(C)CNCc1cn(C)nc1-c1cccnc1.Cl	-6.426%	–
CCOc1c(F)cccc1C(=O)N(CC)C(C)c1cccnc1 (centres undefined)	-44.59%	–
CCn1nc(C)c(C(=O)N2C[C@@H](CN(C)C)[C@@H](CO)C2)c1C	–	-17.38% and -19.57%
O=C(N1CCSCC1)C1(O)Cc2ccccc2C1	-49.25%	–
O=c1c(CN2CCCCCC2)coc(O)c1CN1CCCCCC1	53.69%	–
COC(=O)NCC(=O)NCC(C)(C)c1cccc(Br)c1	84.11%	–
O=C(c1ccc(F)c(F)c1)N1CCC[C@]2(C[C@@H](OCC3CC3)CO2)C1	-0.7044%	–
CN(C)CCNC(=O)c1cc2c(s1)CCN2S(C)(=O)=O	-66.69%	–
c1cnnc(N2CCCC2CNc2ncnc3ccsc23)c1 (centres undefined)	-78.5%	–
CCC(=O)N1CCC2(CC1)COc1ccccc1S(=O)(=O)N(C)C2	-32.01%	–
CC1CCN(CC2(O)CCCN(Cc3cccc(F)c3F)C2=O)CC1 (centres undefined)	-78.62%	–
O=C(NCc1cccnc1)C1=NN(c2ccccc2)C(=O)CN1	39.33%	–
COc1ccccc1N1CCC(CNCc2cccc(O)c2)C1 (centres undefined)	55.7%	–
O=C(NCC1CCOC1)c1csc(-c2ccc(F)cc2)n1 (centres undefined)	-133.9%	–
CCn1ncc(Cl)c1CN(C)C(=O)CCn1ncc(Br)c1C	-15.28%	–
CS(=O)(=O)NC(=O)c1ccn(-c2ccc(Cl)c(Cl)c2)n1	-100.9%	–
CC1CCCN(C(=O)CNC(=O)c2ccoc2)C1 (centres undefined)	-96.13%	–
CN(C)C(CNS(=O)(=O)c1cc(F)ccc1F)c1cccn1C (centres undefined)	52.76%	–
COc1ccc(CNC(C)c2ccccc2Cl)c(OC)c1OC.Cl (centres undefined)	74.88%	–
O=C(c1ccc2c(c1)OCO2)N1CCCSCC1CN1CCCC1 (centres undefined)	-7.883%	–
Cc1c(CN2CC[C@@H](N3CCC(O)CC3)[C@H](O)C2)[nH]c2ccc(F)cc12	-24.81%	–
COCCS(=O)(=O)NC(C)c1ccccc1Cl (centres undefined)	-65.19%	–
COc1c(CNC2CCc3cc(F)ccc32)c(C(C)C)nn1C (centres undefined)	57.77%	–
CCc1cnc(N)nc1N[C@@H](C)c1ncccc1C	2.334%	–

SMILES	Percent Effect	Percent Effect (4.99 µM)
Fc1cccc(CN2CCOCC3(CCN(C4CCOCC4)C3)C2)c1.O=C(O)C(F)(F)F.O=C(O)C(F)(F)F (centres undefined)	77.57%	–
C[C@H](NC(=O)OC(C)(C)C)c1nnc(S(=O)(=O)Cc2cccc(F)c2)o1	-198.9%	–
Cc1cc(N(Cc2ccccc2F)C2CC2)n2nc(C(F)(F)F)nc2n1	-0.7756%	–
Cc1ccc(OCC2CCCN(c3nc(CO)cs3)C2)cc1 (centres undefined)	-23.08%	–
c1ccc(-c2cc(CN3C[C@H]4CC[C@H]3C4)on2)cc1	2.742%	–
CNS(=O)(=O)c1cccc(C(C)NCc2ccccc2OC)c1 (centres undefined)	86.21%	–
CN1CCN(c2ccccc2NC(=O)NCCc2ccc(O)cc2)CC1	-22.54%	–
CCCN(CCC)c1nc(N)nc(-c2cc(Cl)ccc2OC)n1	-49.81%	–
COCCn1c2c(ccc1=O)CCN(C(=O)NC1CC1)CC2	-102.5%	–
Cc1ccc(C)c(S(=O)(=O)NCCOc2ccc3nnc(C)n3n2)c1	-6.832%	–
O=C(c1c[nH]nn1)N1CCCC1C1CCCCC1 (centres undefined)	48.49%	–
COc1cccc(-c2n[nH]cc2CNC2CCN(C3CC3)CC2)c1.Cl	18.36%	–
CCOCC(O)CN1CCN(C(=O)c2ccccc2Cl)CC1 (centres undefined)	-98.46%	–
CC(C)(C)OC(=O)N1CCN(C(=O)c2cnn3c2OCCC3)CC1	-73.8%	–
CCOCC(=O)Nc1cccnc1-n1ccnc1C	-153.7%	–
CCc1nc(NCC2CCCN(C(=O)C3CC3)C2)c2cnn(C)c2n1 (centres undefined)	-178%	–
COc1ccc(CN2CCCC(Cn3nc(C)nc3C)C2)cc1F (centres undefined)	-17.07%	–
Cc1cnn(CC2CCCN2Cc2nc3ccccc3nc2C)c1 (centres undefined)	-94.42%	–
CN(C)CCN1CC2(CCCN(c3ncc(Cl)cc3F)C2)CCC1=O (centres undefined)	82.66%	–
CC1(C)CC(=O)c2cnc3nc(N4CCCCC4)nc(O)c3c2C1	-100.7%	–
c1ccc(-c2noc(CCCN3CCCC3Cn3cccn3)n2)cc1 (centres undefined)	29.02%	–
Cn1cc(CN2C[C@@H]3CCC[C@@H](OCc4cccnc4)[C@@H]3C2)cn1	-83.15%	–

— ChEMBL document CHEMBL3988442, “University of Dundee, Small-Polar-MMV Screening Library” (2021)
